Test results from PubChem BioAssay (Tox21).
Inconclusive results are not listed. A call without a number means that no potency is given here. Calls of active or inactive are those of the source. Calls come from the whole dose curve; as a rule, active = well fitted cell-killing curve with a large enough effect in the repeat runs; inconclusive = weak or mixed curves, or effect the other way; inactive = flat fitted curve, though single readings scatter.

Columns and labels:
[1] = cAMP Responsive Elements (CRE) small molecule antagonists, cell-based qHTS assay: qHTS cell viability counter screen (AID 2060913); note: nearly all actives have a fitted effect of over 40% in size
Method in brief: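 CRE-bla HEK293T cells were seeded in assay medium with 10% dialyzed FBS, incubated 18 hrs at 37 C, then exposed to compounds plus 0.25 uM final NKH477 for 3 hrs. Viability was read by CellTiter-Glo luminescence after 30 min, in the same wells.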

[2] = cAMP Responsive Elements (CRE) small molecule agonists, cell-based qHTS assay: qHTS cell viability counter screen (AID 2060914); note: nearly all actives have a fitted effect of over 50% in size
Method in brief: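 Cytotoxicity was measured as ATP luminescence (CellTiter-Glo, 30 min at room temperature) in the same wells as the CRE-bla FRET read-out. HEK293T CRE-bla cells had 3 h compound exposure at 37C/5% CO2.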

Row | SMILES | Potency [1] | Potency [2] | viability change, negative = cytotoxic [1] | activity change, negative = cytotoxicity [2]
1 | CCCCCBr | inactive | inactive | – | –
2 | CCOP(=O)(Sc1ccccc1)Sc1ccccc1 | inactive | inactive | – | –
3 | Clc1cc2c(cc1Cl)Oc1cc(Cl)c(Cl)cc1O2 | – | – | 7.14% [at 0.349 µM] (inactive) | 1.6% [at 0.349 µM] (inactive)
4 | Oc1ccc(Cl)cc1Cc1ccccc1 | inactive | inactive | – | –
5 | O=C(O)Cc1ccccc1 | inactive | inactive | – | –
6 | CCc1cccc(C)c1N(C(=O)CCl)[C@@H](C)COC | inactive | inactive | – | –
7 | O=C(O)CC(O)(CC(=O)O)C(=O)O | inactive | inactive | – | –
8 | Cc1cc(Cl)ccc1N=CN(C)C | inactive | inactive | – | –
9 | C=CC1(C)OC(=O)N(c2cc(Cl)cc(Cl)c2)C1=O (centres undefined) | inactive | inactive | – | –
10 | CCCCN(CCCC)SN(C)C(=O)Oc1cccc2c1OC(C)(C)C2 | inactive | inactive | – | –
11 | C1=CCC=C1 | inactive | inactive | – | –
12 | CCSC(=O)N(CC)C1CCCCC1 | inactive | inactive | – | –
13 | CC[C@H](O)C(C[C@H](C)N(C)C)(c1ccccc1)c1ccccc1 | inactive | inactive | – | –
14 | C=C(C)CCl | inactive | inactive | – | –
15 | N#CC(C#N)=Cc1ccc(O)c(O)c1 | inactive | inactive | – | –
16 | CCC(C)(C)O | inactive | inactive | – | –
17 | COS(=O)(=O)OC | inactive | inactive | – | –
18 | COc1ccc(-c2ccccc2)cc1NNC(=O)OC(C)C | inactive | inactive | – | –
19 | CC(C)CC(C)N (centres undefined) | inactive | inactive | – | –
20 | CCC[N+](CCC)(CCC)CCC | inactive | inactive | – | –
21 | CC(C)(OO)c1ccccc1 | inactive | inactive | – | –
22 | CC1=C(C(=O)O)N2C(=O)[C@@H](N)[C@H]2SC1 | – | – | 6.72% [at 18.9 µM] (inactive) | 16% [at 18.9 µM] (inactive)
